Assay results taken from PubChem BioAssay.
“And” between values parts separate entries of the source, which are not always exact repeats. Identical values can stand only once. The source made the active and inactive calls. Unless noted, how the calls were made is not given here.

Columns and labels:
[1] = compound effects on lung adenocarcinoma cell viability – A549, calcein-AM fluorescence, 48 h, basal, profiling panel (AID 1162); conditions: higher = more signal; further: test concentration not given here
[2] = compound effects on differentiated 3T3-L1 adipocyte viability – cell-based, 3T3-L1 adipocytes, calcein-AM fluorescence, 48 h, basal, profiling panel (AID 1163); conditions: 3T3-L1 adipocytes viability, higher = more signal; further: test concentration not given here
[3] = compound effects on hepatocellular carcinoma cell viability – HepG2, calcein-AM fluorescence, 48 h, basal, profiling panel (AID 1164); conditions: higher = more signal; further: test concentration not given here
[4] = compound effects on multiple myeloma cell viability – MM1S, calcein-AM fluorescence, 48 h, basal, profiling panel (AID 1165); conditions: higher = more signal; further: test concentration not given here
[5] = calcein-AM signal in unstimulated myeloma cells – cell-based, calcein-AM fluorescence, 48 h, PK04 Diversity Set, profiling panel (AID 1166); conditions: RPMI8226 myeloma viability, higher = more signal;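 further: cells grown under basal conditions without added stimulus; test concentration not given here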
[6] = JC-1 mitochondrial signal, unstimulated HepG2 cells – cell-based, JC-1 fluorescence, 24 h, 100 nL compound, profiling panel (AID 1167); conditions: HepG2 mitochondrial potential, higher = more signal; further: test concentration not given here
[7] = JC-1 mitochondrial signal, unstimulated adipocytes – cell-based, JC-1 fluorescence, 3T3-L1 adipocytes, 24 h, 100 nL compound, profiling panel (AID 1168); conditions: JC-1 mitochondrial fluorescence, higher = more signal, called active from +8 up or from −8 down; further: test concentration not given here
[8] = JC-1 mitochondrial signal, unstimulated myeloma cells – cell-based, JC-1 fluorescence, RPMI8226, 24 h, 100 nL compound, profiling panel (AID 1169); conditions: JC-1 mitochondrial potential fluorescence, higher = more signal; further: test concentration not given here
[9] = JC-1 mitochondrial signal, unstimulated MM1S myeloma – cell-based, JC-1 fluorescence, 24 h, 100 nL compound, profiling panel (AID 1170); conditions: MM1S mitochondrial potential, higher = more signal; further: test concentration not given here
[10] = resazurin metabolic signal in A549 cells – cell-based, resazurin fluorescence, 24 h, PK04 Diversity Set, profiling panel (AID 1171); conditions: A549 viability, higher = more signal, called active from +8 up or from −8 down; further: test concentration not given here
[11] = resazurin metabolic signal in HepG2 cells – cell-based, resazurin fluorescence, 24 h, PK04 Diversity Set, profiling panel (AID 1172); conditions: HepG2 viability, higher = more signal; further: test concentration not given here
[12] = budding yeast growth changes without added modifier – OD600, strain BY4716, 24 h, basal condition, primary screen (AID 1173); conditions: S. cerevisiae BY4716 growth, OD600, 24 h; higher = more signal, called active from +8 up or from −8 down
[13] = viability profiling in MM1S myeloma cells – cell-based, resazurin fluorescence, basal, 24 h, PK04 Diversity Set, profiling panel (AID 1174); conditions: higher = more signal, called active from +8 up or from −8 down; further: test concentration not given here
[14] = target: Dihydroorotate dehydrogenase (quinone), mitochondrial (Plasmodium falciparum (isolate 3D7)) (UniProt Q08210); experiment: inhibition of P. falciparum DHODH – biochemical, C-terminal His tag, absorbance 600 nm, primary screen (AID 1175); conditions: PfDHODH enzyme, DCIP absorbance 600 nm; higher = more signal, called active from +8 up or from −8 down;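 further: recombinant parasite enzyme with a five histidine tag at its C terminus; test concentration not given here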
Sequence of Dihydroorotate dehydrogenase (quinone), mitochondrial (Plasmodium falciparum (isolate 3D7)) (Q08210 whole entry, looked up): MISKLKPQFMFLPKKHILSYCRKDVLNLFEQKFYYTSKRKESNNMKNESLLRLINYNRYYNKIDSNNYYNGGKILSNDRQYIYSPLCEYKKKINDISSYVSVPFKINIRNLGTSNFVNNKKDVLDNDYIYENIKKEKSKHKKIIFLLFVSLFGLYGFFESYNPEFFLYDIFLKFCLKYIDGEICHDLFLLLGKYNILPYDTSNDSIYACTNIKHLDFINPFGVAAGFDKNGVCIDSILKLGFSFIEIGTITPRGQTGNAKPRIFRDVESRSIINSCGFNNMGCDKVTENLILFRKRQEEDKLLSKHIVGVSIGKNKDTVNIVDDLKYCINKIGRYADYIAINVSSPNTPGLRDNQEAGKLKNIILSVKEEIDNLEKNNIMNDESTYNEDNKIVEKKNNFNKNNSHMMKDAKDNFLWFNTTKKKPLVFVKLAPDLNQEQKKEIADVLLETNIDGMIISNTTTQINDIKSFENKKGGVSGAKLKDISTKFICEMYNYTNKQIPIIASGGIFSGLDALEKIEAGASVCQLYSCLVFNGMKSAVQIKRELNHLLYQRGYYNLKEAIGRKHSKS

[15] = inhibition of PAO1 biofilm formation – strain PAO1, LB-PBS medium, absorbance 600 nm, primary screen (AID 1176); further: test concentration not given here; conditions: P. aeruginosa PAO1 growth/biofilm, A600, 12 h; higher = more signal
[16] = growth modulation of vineyard yeast isolate – strain RM11-1a, OD600, basal, 24 h, primary screen (AID 1177);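 further: cultures grown under basal conditions with no added stressor; test concentration not given here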; conditions: S. cerevisiae RM11-1a growth, OD600, 24 h; higher = more signal, called active from +8 up or from −8 down
[17] = growth of efflux-deficient E. coli DRC39 – strain DRC39, OD650, 24 h, E. coli filamentation inducers, primary screen (AID 1178);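 further: growth measured as culture turbidity by optical density at 650 nm; test concentration not given here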; conditions: E. coli DRC39 acrAB, higher = more signal, called active from +8 up or from −8 down
[18] = growth of efflux-deficient E. coli DRC39 – strain DRC39, OD650, 48 h, E. coli filamentation inducers, primary screen (AID 1179);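 further: screen aims at cell division blockers that make cells filament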; conditions: E. coli DRC39 delta-acrAB growth, higher = more signal, called active from +8 up or from −8 down
[19] = viability profiling in RPMI8226 myeloma cells – cell-based, resazurin fluorescence, basal, 24 h, PK04 Diversity Set, profiling panel (AID 1180); conditions: higher = more signal;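 further: RPMI8826 multiple myeloma cell line at 5000 cells per well; test concentration not given here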
[20] = target: E3 ubiquitin-protein ligase XIAP (Homo sapiens) (UniProt P98170); experiment: small molecules binding XIAP protein – biophysical, small-molecule microarray, fluorescence 635 nm, primary screen (AID 1181); conditions: higher = more signal;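 further: score merges 667 nm emission and signal to noise over triplicate slides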
Sequence of E3 ubiquitin-protein ligase XIAP (Homo sapiens) (P98170 whole entry, looked up): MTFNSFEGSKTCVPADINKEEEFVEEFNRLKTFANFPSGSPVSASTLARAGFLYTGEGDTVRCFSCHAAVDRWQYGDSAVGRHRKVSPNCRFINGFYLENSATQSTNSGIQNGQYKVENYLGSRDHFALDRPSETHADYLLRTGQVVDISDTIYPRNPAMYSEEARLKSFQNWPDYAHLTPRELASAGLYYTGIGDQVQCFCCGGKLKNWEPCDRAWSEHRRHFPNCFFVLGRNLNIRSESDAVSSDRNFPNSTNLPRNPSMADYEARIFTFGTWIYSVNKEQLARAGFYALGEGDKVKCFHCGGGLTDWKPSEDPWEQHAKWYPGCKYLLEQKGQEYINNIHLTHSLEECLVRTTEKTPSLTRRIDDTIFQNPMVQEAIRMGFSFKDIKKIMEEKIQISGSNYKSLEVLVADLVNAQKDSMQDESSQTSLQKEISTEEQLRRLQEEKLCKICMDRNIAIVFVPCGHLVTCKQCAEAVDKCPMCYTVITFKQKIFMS

| SMILES | z-score [1] | z-score [2] | z-score [3] | z-score [4] | z-score [5] | z-score [6] | z-score [7] | z-score [8] | z-score [9] | z-score [10] | z-score [11] | z-score [12] | z-score [13] | composite z-score [14] | z-score [15] | z-score [16] | z-score [17] | z-score [18] | z-score [19] | composite z-score [20] |
| --- | --- | --- | --- | --- | --- | --- | --- | --- | --- | --- | --- | --- | --- | --- | --- | --- | --- | --- | --- | --- |
| C=CCN(CCCC)C(=O)C1N(CCOCCO)C(=O)C2C(C(=O)O)C3C=CC21O3 (stereo not given) | -0.397 and -0.276 | 0.28 and -0.404 | -1.2 and -1.42 | 0.929 and 0.966 | -0.234 and 0.295 | -0.419 and -0.964 | -0.309 (inactive) and -0.776 (inactive) | 0.563 and 0.0271 | 0.0912 and -0.0623 | -0.169 (inactive) and -0.593 (inactive) | -0.171 and -0.143 | 0.492 (inactive) and 1.27 (inactive) | -0.451 (inactive) and -0.748 (inactive) | 0.457 (inactive) and 0.856 (inactive) | 0.413 (inactive) and 0.261 (inactive) | -0.119 (inactive) and 0.178 (inactive) | 0.127 (inactive) and -0.229 (inactive) | -0.11 (inactive) and -0.406 (inactive) | -0.472 and -0.68 | 0.0258 and -0.304 |
| C=CCN(C(=O)C(c1cccs1)N(C(=O)/C=C\C(=O)O)C(C)(C)CO)c1ccc(OC)cc1 (stereo not given) | 3.04 and 1.76 | 1.09 and 0.718 | 0.717 and 1.1 | 1.61 and 1.55 | -0.223 and 1.05 | 1.16 and 0.287 | 2.24 (inactive) and 0.954 (inactive) | -0.567 and 0.754 | 0.212 and 0.326 | 0.579 (inactive) and -0.0357 (inactive) | 0.916 and 0.892 | -2.66 (inactive) and -1.93 (inactive) | 1.41 (inactive) and 0.788 (inactive) | -1.46 (inactive) and -1.61 (inactive) | 0.659 (inactive) | -4.37 (inactive) and -2.5 (inactive) | 1.81 (inactive) and 1.92 (inactive) | 2.23 (inactive) and 2.15 (inactive) | 0.402 and 0.207 | -0.102 and 0.214 |
| C=CCN(CCCC)C(=O)C(c1cccs1)N(C(=O)/C=C\C(=O)O)c1ccc(CCO)cc1 (stereo not given) | -0.178 and 0.505 | -0.0575 and -0.458 | 0.267 and 1.02 | 1.72 and 1.52 | 0.657 and -0.192 | 0.484 and -0.279 | -0.527 (inactive) and 0.0402 (inactive) | -0.996 and 0.19 | -0.874 and -0.407 | 0.0696 (inactive) and -0.0804 (inactive) | -0.289 and -0.837 | -0.561 (inactive) and -0.0853 (inactive) | -0.508 (inactive) and -2.49 (inactive) | -0.133 (inactive) and 0.117 (inactive) | -0.208 (inactive) and -0.469 (inactive) | 0.24 (inactive) and 0.473 (inactive) | 0.596 (inactive) and 0.709 (inactive) | 0.597 (inactive) and 0.915 (inactive) | -0.213 and -0.931 | -0.102 and 0.0641 |
| CC(C)CON=C1C[C@@H](O)[C@@H](O)[C@@H]2[C@@H]3C(=O)N(c4cccc(Oc5ccccc5)c4)C(=O)[C@@H]3CC[C@H]12 | 0.259 | 0.425 | -0.641 | 0.957 | -0.0145 | 1.34 | 0.461 (inactive) | 0.288 | -0.309 | -0.0819 (inactive) | 0.608 | 0.121 (inactive) | 0.768 (inactive) | -0.564 (inactive) | 0.34 (inactive) | 0.79 (inactive) | 0.85 (inactive) | 0.0947 (inactive) | 1.33 | -0.055 |
| C=CCN(Cc1ccccc1)C(=O)C1N(C(C)(C)CO)C(=O)C2C(C(=O)O)C3C=CC21O3 (stereo not given) | -0.535 and -0.297 | -0.355 and 0.134 | -1.11 and 0.0167 | 0.0296 and 1.03 | 0.0867 and -0.103 | -0.955 and -0.123 | 0.0762 (inactive) and -0.264 (inactive) | 0.248 and 0.652 | -0.16 and -0.15 | -0.363 (inactive) and 0.344 (inactive) | -0.767 and 0.937 | 0.424 (inactive) and -0.874 (inactive) | -0.796 (inactive) and 0.0609 (inactive) | 1.25 (inactive) and 0.316 (inactive) | -0.112 (inactive) and -0.193 (inactive) | -1.32 (inactive) and -0.417 (inactive) | -0.0429 (inactive) and 0.296 (inactive) | -0.0639 (inactive) and 0.0039 (inactive) | -0.699 and 0.447 | 0.0322 and -0.328 |
| COc1ccc(-c2ccc3c(n2)CCCN3CC(O)CN2CCCc3nc(-c4ccc(Br)cc4)ccc32)cc1 (stereo not given) | 0.261 and -0.331 | 0.163 and 0.196 | -0.0242 and 0.0285 | -2.63 and -0.767 | -0.393 and -0.48 | 0.219 and -1.61 | -0.136 (inactive) and -0.88 (inactive) | 0.553 and 0.817 | 0.0404 and -0.331 | -0.23 (inactive) and 0.169 (inactive) | -0.721 and 0.465 | -4.64 (inactive) and -1.56 (inactive) | -0.791 (inactive) and -0.334 (inactive) | 0.0106 (inactive) and 0.0126 (inactive) | -0.139 (inactive) and -0.245 (inactive) | 0.665 (inactive) and 0.0647 (inactive) | 0.336 (inactive) and 0.725 (inactive) | 0.191 (inactive) and 0.761 (inactive) | -0.286 and -0.439 | 1.04 and 0.94 |
